49 compounds from PubChem BioAssay (Tox21) can be followed below.

Records with an inconclusive call do not appear. Values without a mark were called inactive. Activity calls are given as the source filed them. Calls follow the shape of the dose curve; as a rule, active = well fitted cell-killing curve with a large enough effect in the repeat runs; inconclusive = weak or mixed curves, or effect the other way; inactive = flat fitted curve, though single readings scatter.

Experiment [1] in a line: cAMP Responsive Elements (CRE) small molecule antagonists, cell-based qHTS assay: qHTS cell viability counter screen (AID 2060913). Also: nearly all actives have a fitted effect of over 40% in size. The conditions noted are these: CRE-bla HEK293T viability, CellTiter-Glo luminescence, 5 h; series mostly up to 92.4 µM. The gist of the method: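 CRE-bla HEK293T cells were seeded in assay medium with 10% dialyzed FBS, incubated 18 hrs at 37 C, then exposed to compounds plus 0.25 uM final NKH477 for 3 hrs. Viability was read by CellTiter-Glo luminescence after 30 min, in the same wells.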
(In qHTS, concentration-response curves come from the screen itself.)

Experiment [2] can be described thus: cAMP Responsive Elements (CRE) small molecule agonists, cell-based qHTS assay: qHTS cell viability counter screen (AID 2060914). Also: nearly all actives have a fitted effect of over 50% in size. The following applies: CRE-bla HEK293T viability, CellTiter-Glo luminescence, 5 h; series mostly up to 92.4 µM. The procedure, abridged: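 Cytotoxicity was measured as ATP luminescence (CellTiter-Glo, 30 min at room temperature) in the same wells as the CRE-bla FRET read-out. HEK293T CRE-bla cells had 3 h compound exposure at 37C/5% CO2.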
Potency is read from the fitted curve at half-maximal effect.

In the case of `ClC1C(Cl)C(Cl)C(Cl)C(Cl)C1Cl` (stereo not drawn), the Potency entry in experiment [1] and in experiment [2] was “inactive” each time.

Turning to `O=[N+]([O-])c1ccccc1-c1ccccc1`, the Potency result in experiment [1] and in experiment [2] was “inactive” throughout.

With `C=Cc1cccc(CCl)c1`, the Potency entry in experiment [1] and in experiment [2] was “inactive” in each case.

On to `NNC(=O)c1ccccc1`, for which the Potency result in experiment [1] and in experiment [2] was “inactive” throughout.

For the compound `C=CC(Cl)CCl` (stereo not drawn), the Potency entry in experiment [1] and in experiment [2] was “inactive” each time.

`CCCCCCC1CCOC1=O` (stereo not drawn): the Potency result in experiment [1] and in experiment [2] was “inactive” each time.

`CCCCOCCOP(=O)(OCCOCCCC)OCCOCCCC`: the Potency result in experiment [1] and in experiment [2] was “inactive” in each case.

`O=C(O)C(Br)Br`: the Potency entry in experiment [1] and in experiment [2] was “inactive” in each case.

With `CC1CCCCC1NC(=O)Nc1ccccc1` (stereo not drawn), the Potency result in experiment [1] and in experiment [2] was “inactive” each time.

`O=[N+]([O-])c1cc([As](=O)(O)O)ccc1O`: the Potency result in experiment [1] and in experiment [2] was “inactive” throughout.

Turning to `C(=NC1CCCCC1)=NC1CCCCC1`, the Potency result in experiment [1] and in experiment [2] was “inactive” throughout.

Regarding `N#Cc1c[nH]cc1-c1cccc2c1OC(F)(F)O2`, the Potency result in experiment [1] and in experiment [2] was “inactive” in each case.

As to `COc1ccc(O)c(C(C)(C)C)c1`, the Potency result in experiment [1] and in experiment [2] was “inactive” throughout.

Regarding `CCCSC(=O)Cl`, the Potency result in experiment [1] and in experiment [2] was “inactive” in each case.

As to `CCc1cccc(C)c1N(C(=O)CCl)C(C)COC` (stereo not drawn), the Potency result in experiment [1] and in experiment [2] was “inactive” throughout.

Take `CC(C)NCC(O)c1ccccc1Cl` (stereo not drawn): the Potency entry in experiment [1] and in experiment [2] was “inactive” each time.

As for `CCOP(=O)(OCC)Oc1nc(Cl)c(Cl)cc1Cl`, the Potency entry in experiment [1] and in experiment [2] was “inactive” each time.

Take `O=C(O)C(Cl)Cl`: the Potency entry in experiment [1] and in experiment [2] was “inactive” in each case.

As for `CC(C)=C[C@@H]1[C@@H](C(=O)OCc2coc(Cc3ccccc3)c2)C1(C)C`, the Potency entry in experiment [1] and in experiment [2] was “inactive” in each case.

Consider `ClCCCCCCCl`, for which the Potency result in experiment [1] and in experiment [2] was “inactive” throughout.

On to `CCS(=O)(=O)CCSP(=O)(OC)OC`, for which the Potency entry in experiment [1] and in experiment [2] was “inactive” throughout.

In the case of `S=C1NCCN1`, the Potency entry in experiment [1] and in experiment [2] was “inactive” each time.

With `O=c1[nH]c(Cl)c(Cl)cc1Cl`, the Potency entry in experiment [1] and in experiment [2] was “inactive” in each case.

On to `Nc1c(Cl)cc([N+](=O)[O-])cc1Cl`, for which the Potency result in experiment [1] and in experiment [2] was “inactive” throughout.

`CC(C)(C#N)N=NC(C)(C)C#N`: the Potency result in experiment [1] and in experiment [2] was “inactive” throughout.

Regarding `COc1cc(N)c(Cl)cc1C(=O)NC1CN2CCC1CC2` (stereo not drawn), the Potency result in experiment [1] and in experiment [2] was “inactive” each time.

On to `CCC1(c2ccc(N)cc2)CCC(=O)NC1=O` (stereo not drawn), for which the Potency result in experiment [1] and in experiment [2] was “inactive” throughout.

For `CCCCC/C=C\C/C=C\C/C=C\C/C=C\CCCC(=O)NCC(=O)O`, the Potency entry in experiment [1] and in experiment [2] was “inactive” in each case.

Regarding `CNCC(O)c1ccc(O)cc1` (stereo not drawn), the Potency result in experiment [1] and in experiment [2] was “inactive” in each case.

On to `O=C(NC(O)C(Cl)(Cl)Cl)NC(O)C(Cl)(Cl)Cl` (stereo not drawn), for which the Potency result in experiment [1] and in experiment [2] was “inactive” in each case.

For `Clc1cccc(N2CCNCC2)c1`, the Potency result in experiment [1] and in experiment [2] was “inactive” each time.

Turning to `CCOS(=O)(=O)OCC`, the Potency entry in experiment [1] and in experiment [2] was “inactive” each time.

Consider `C[N+](C)(C)C`, for which the Potency result in experiment [1] and in experiment [2] was “inactive” in each case.

Take `CCCC(C)C1(CC)C(=O)N=C(S)NC1=O` (stereo not drawn): the Potency entry in experiment [1] and in experiment [2] was “inactive” in each case.

Consider `O=C1C(I)=CC(=C(c2cc(I)c(O)c(I)c2)c2ccccc2C(=O)O)C=C1I`, for which the Potency result in experiment [1] and in experiment [2] was “inactive” throughout.

With `Nc1ccccc1-c1ccccc1`, the Potency result in experiment [1] and in experiment [2] was “inactive” throughout.

Turning to `Cl/C=C\C[N+]12CN3CN(CN(C3)C1)C2`, the Potency entry in experiment [1] and in experiment [2] was “inactive” each time.

With `COc1cc(C[C@@H](C)N)c(OC)cc1Br`, the Potency result in experiment [1] and in experiment [2] was “inactive” each time.

For `CC(C)(Cl)[N+](=O)[O-]`, the Potency entry in experiment [1] and in experiment [2] was “inactive” in each case.

As to `O=C(O)C1C2CCC(O2)C1C(=O)O` (stereo not drawn), the Potency entry in experiment [1] and in experiment [2] was “inactive” each time.

Regarding `COc1ccc2c3c1O[C@H]1[C@H](O)CC[C@H]4[C@@H](C2)N(C)CC[C@@]341`, the Potency entry in experiment [1] and in experiment [2] was “inactive” in each case.

`CC1CN1P(=O)(N1CC1C)N1CC1C` (stereo not drawn): the Potency entry in experiment [1] and in experiment [2] was “inactive” each time.

As to `C=CC[C@]1(O)CC[C@H]2[C@@H]3CCC4=CC(=O)CCC4=C3C=C[C@@]21C`, the Potency entry in experiment [1] and in experiment [2] was “inactive” throughout.

`C[C@@H]1CC[C@@]2(OC1)O[C@H]1[C@@H](O)[C@H]3[C@@H]4CC[C@H]5C[C@@H](O[C@@H]6O[C@H](CO)[C@H](O[C@@H]7O[C@H](CO)[C@@H](O)[C@H](O[C@@H]8OC[C@@H](O)[C@H](O)[C@H]8O)[C@H]7O[C@@H]7O[C@H](CO)[C@@H](O)[C@H](O[C@@H]8O[C@H](CO)[C@@H](O)[C@H](O)[C@H]8O)[C@H]7O)[C@H](O)[C@H]6O)[C@H](O)C[C@]5(C)[C@H]4CC[C@]3(C)[C@H]1[C@@H]2C`: the values for the Potency in experiment [1] and in experiment [2] were 32.5 µM (active) and 29 µM (active), respectively.

With `O.O.O.O=C([O-])[C@H]([O-])[C@@H]([O-])C(=O)[O-].O=C([O-])[C@H]([O-])[C@@H]([O-])C(=O)[O-].[K+].[K+].[Sb+3].[Sb+3]`, the Potency result in experiment [1] and in experiment [2] was “inactive” each time.

In the case of `CCOC(=S)S`, the Potency entry in experiment [1] and in experiment [2] was “inactive” each time.

Take `C(CCOCC1CO1)COCC1CO1` (stereo not drawn): the Potency entry in experiment [1] and in experiment [2] was “inactive” each time.

With `CCOC(=O)c1ccccc1S(=O)(=O)NC(=O)Nc1nc(Cl)cc(OC)n1`, the Potency entry in experiment [1] and in experiment [2] was “inactive” each time.

Turning to `O=[N+]([O-])c1ccccc1`, the Potency entry in experiment [1] and in experiment [2] was “inactive” throughout.
